# Reference: PubChem BioAssay
# Test system: Wnt5a (protein binding on small-molecule microarray)
# Test: small molecules binding Wnt5a protein – biophysical, small-molecule microarray, 635/667 nm fluorescence, primary screen (AID 1142);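 further: fluorescence read at 667 nm with signal to noise per printed feature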
# Conditions: 635 nm fluorescence, higher = more signal
row,SMILES,composite z-score
1,CO[C@H]1COC(=O)CC=C[C@H](C)[C@@H](OC)COC(=O)CC=C[C@@H]1C,0.27
2,COCCOC(=O)N1C(=O)[C@@]2(c3cc(C#CCCO)ccc31)[C@H](C(=O)N1CCCCCCC1)[C@H]1C(=O)O[C@H](c3ccccc3)[C@H](c3ccccc3)N1[C@@H]2c1ccc(O)cc1,0.138
3,Cc1ccc(N2C(=O)c3ccccc3[C@@H](C(=O)NCc3ccccc3)[C@@H]2c2ccc(CO)cc2)nc1,0.0687
4,CC(=O)NCCCC[C@@H]1NC(=O)[C@@H]2C[C@H](C(=O)NCCCCCNC(=O)CS)[C@H](c3ccc(O)cc3)N2C1=O,0.443
5,O=C(CS)NCCCCCNC(=O)[C@H]1C[C@H]2C(=O)N3CCC[C@H]3C(=O)N2[C@H]1c1ccc(O)cc1,0.143
6,C[C@@H]1CC[C@H]2C(=O)N3CCC[C@H]3C(=O)N2[C@H]1c1ccc(Br)cc1,0.12
7,O=C1O[C@@H](c2ccccc2)[C@@H](c2ccccc2)N2[C@@H](c3ccc(O)cc3)[C@]3(C(=O)Nc4ccc(C#CC5(O)CCCCCC5)cc43)[C@@H](C(=O)Nc3nc4ccccc4s3)[C@H]12,0.285
8,C[N+](C)(C)CCCC[C@@H]1NC(=O)[C@H]2C[C@@H](C(=O)NCc3ccc(F)cc3)[C@@H](c3cccc(OCCO)c3)N2C1=O,0.141
9,CO[C@H]1COC(=O)[C@H](Cc2ccccc2)NC(=O)CC=C[C@@H](C)[C@H](OC)COC(=O)CC=C[C@@H]1C,0.175
10,COC(=O)c1c(CC[C@@H](CO)NC(=O)N[C@H](Cn2cc(-c3cncn3C)nn2)C(C)C)oc(C(C)=O)c1C(=O)OC,0.0781
